# Laboratory results from article PMC12136788.
# Where a chain is given by its changes, count along the chain named. In all, about 24,000 sequences were measured (“enrichment r”: median about 0.99, highest 2% from about 3.7 on). Many of the other results were omitted from the sample, so the highest values are more common in it than they were.
# B1: 5253780_5253900_1103_CDS_ENSG00000029725_ENST00000262477|human|control|control (ssRNA)
# RNA: GGGAGUUCUACAGUCCGACGAUCAACUUGUCGGAGCUGUUCUGAAGUUAGCACAAUCUCCAUUCGCUGCAUGUCUCUCAUCAGUAAACGCUGAGAUUCCAGAAACUGGUCAUUGGCCUUCUGCCACGUAUGUUUUAACUGGUUCAACAGAGGAUUGAGCAUCA
# B2: chr22:32879901:32879902:+_ENSG00000100225_ENST00000397426|hu_mus|hu_hu_hu_mus_False|48_98 (ssRNA)
# RNA: GGGAGUUCUACAGUCCGACGAUCCUCUUCCAUACUCGCAUUAUCUUGAAUUGACUCAGCUUCAACAUUUUGACUAGGCCCUUCCAUACUGUCGUCAGUCCAGGCAUCAAAUGGGGUGGCCUGUCCUUGGGAUGAAUCAGUCCCCAACAGAGGAUUGAGCAUCA
# B3: chr17:56552419:56552420:-_ENSMUSG00000013236_ENSMUST00000086828|mus_mus|mus_mus_mus_hu_False|78_88 (ssRNA)
# RNA: GGGAGUUCUACAGUCCGACGAUCAAAAAAUACACUAUUUAAAAAAAAAAGAAAAAAAGAAAAAGAAGUUACACUGAGAGUUUUAAAAGAAAGCUGGAUUCUGGUCCCAGCCCAGUGUCCCCAGGCUGCAGAGCGGGGAGGAGCCAACAGAGGAUUGAGCAUCA
# B4: chr17:56552419:56552420:-_ENSMUSG00000013236_ENSMUST00000086828|mus_mus|mus_mus_mus_hu_False|58_78 (ssRNA)
# RNA: B3 RNA with A48U, A49G, G50A, A53U, A54G, A55U, A56C, G77C, G79C, U81A
# B5: chr17:56552419:56552420:-_ENSMUSG00000013236_ENSMUST00000086828|mus_mus|mus_mus_mus_hu_False|78_98 (ssRNA)
# RNA: B3 RNA with U38A, U39A, A48U, A49G, G50A, A53U, A54G, A55U, A56C
# B6: chr17:56552419:56552420:-_ENSMUSG00000013236_ENSMUST00000086828|mus_mus|mus_mus_mus_hu_False|1_78 (ssRNA)
# RNA: B3 RNA with A48U, A49G, G50A, A53U, A54G, A55U, A56C, A138C, G139A, C143G
# Biological target: T1, UNK ZnF1-3 (human, UniProt Q9C0B0 31-174)
# T1 sequence: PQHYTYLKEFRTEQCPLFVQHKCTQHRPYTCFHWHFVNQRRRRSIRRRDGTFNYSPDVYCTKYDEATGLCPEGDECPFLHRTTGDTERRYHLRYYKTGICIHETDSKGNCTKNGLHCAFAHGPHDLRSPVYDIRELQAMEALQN
# Test: nsRBNS (natural sequence RNA bind-n-seq); RBNS binding buffer (assumed for nsRBNS): 25 mM Tris pH 7.5, 150 mM KCl, 3 mM MgCl2, 0.01% Triton X-100, 500 ug/ml BSA, 20 U/ml SUPERase-In, 4 C; UNK is unkempt and MSI1 is Musashi-1; names of the RNAs are library labels; protein concentration not given here; high values mean tight binding
row,Binder,binding signal [enrichment R]
1,B1,0.594
2,B2,0.919
3,B3,12.6
4,B4,8.52
5,B5,8.48
6,B6,3.68
